Reference: PubChem BioAssay (NCATS)
Results filed as inconclusive are left out. Calls of active or inactive are those of the source. Calls come from the whole dose curve; as a rule, active = well fitted inhibition curve with a large enough effect; inconclusive = small, poorly fitted or top-dose-only effect; inactive = flat fitted curve, though single readings scatter. Where a SMILES comes first, the peptide text is derived from it. Bridges are numbered along the chain shown (N, C = ends). [ ]: non-standard residue; d: D form. hArg = N=C(N)NCCCC[C@H](N)C(=O)O; Mpa = O=C(O)CCS

System: KB-3-1
Assay: Cytotoxic Profiling of Annotated Libraries Using Quantitative High-Throughput Screening (AID 1296008); note: nearly all actives have a fitted effect of over 60% in size
Settings: Five cell lines viability, CellTiter-Glo ATP luminescence, 48-72 h, hits give low values
Text: Cell-based phenotypic screening is a commonly used approach to discover biological pathways, novel drug targets, chemical probes and high-quality hit-to-lead molecules. Many hits identified from high-throughput screening campaign are ruled out through a series of follow-up potency, selectivity/specificity, and cytotoxicity assays. Prioritization of molecules with little or no cytotoxicity for a more in-depth downstream evaluation influence the future direction of projects, so cytotoxicity profiling of the screening libraries at early stage is essential for increasing the likelihood of candidate success. […] For the annotated library, we also examined the primary targets and mechanistic pathways regularly associated with cell death. To our knowledge, this is the first study to use high-throughput screening to profile large libraries for cytotoxicity assessment in both normal and cancer cell lines. In summary, the results generated here constitutes a valuable resource for the scientific community and provides insight on identifying cytotoxic compounds with particular mechanisms of action, and prioritizing compounds with suitable cytotoxicity profile for further evaluation.
A pintool (Kalypsys) was used to transfer 23 nL of compound solution to the 1536-well assay plates. After 48 or 72 hr incubation at 37 degree Celsius, 5% CO2 and 95% humidity, 2.5 uL of CellTiter-Glo (Promega) was dispensed into each well using a dispenser (Aspect Automation, St. Paul, MN) with solenoid valves (Lee Valves, Westbrook CT). Plates were left at room temperature for 10 min before imaging the ATP-coupled luminescence using a ViewLux microplate imager (PerkinElmer, Waltham, MA).
% is set by controls: 0 for no effect and ±100 for the full control effect.

**Q.** Which max response does the source give for `COc1ccc(C(=O)N2CCN(CC(=O)N3CCOCC3)CC2)cc1` here?
**A.** 5.06% (inactive)

**Q.** `CC1(C)[C@@H](OC(=O)CCC(=O)O)CC[C@]2(C)[C@H]3C(=O)C=C4[C@@H]5C[C@@](C)(C(=O)O)CC[C@]5(C)CC[C@@]4(C)[C@]3(C)CC[C@@H]12` was tested. Which max response did it give?
**A.** -3.96% (inactive)

**Q.** How did the max response turn out when `C[C@@H]1O[C@@H](OC[C@H]2O[C@@H](Oc3c(-c4ccc(O)c(O)c4)oc4cc(O)cc(O)c4c3=O)[C@H](O)[C@@H](O)[C@@H]2O)[C@H](O)[C@H](O)[C@H]1O` was run?
**A.** 16.6% (inactive)

**Q.** How did the max response turn out when `CCN(CC)C(=O)c1cccc(C)c1` was run?
**A.** 13.2% (inactive)

**Q.** Which max response does the source give for `CN1CC(=O)NC1=N` here?
**A.** 3.48% (inactive)

**Q.** How did the max response turn out when `CCCCCCCCCCCCCCCCCCO` was run?
**A.** 12.1% (inactive)

**Q.** For `CCOC(=O)[C@H](CCc1ccccc1)N[C@@H](C)C(=O)N1CCC[C@H]1C(=O)O`, which max response is on record?
**A.** 7.19% (inactive)

**Q.** `CC(C)CCCC(C)CCCC(C)CCCCC(C)CCCC(C)CCCC(C)C` (stereo not given) was tested. Which max response did it give?
**A.** 12.8% (inactive)

**Q.** `COC(=O)c1cccnc1` was tested. Which max response did it give?
**A.** 10% (inactive)

**Q.** `CC(=O)NS(=O)(=O)c1ccc(N)cc1` was tested. Which max response did it give?
**A.** 3.12% (inactive)

**Q.** Which max response does the source give for `CCc1cccc(CC)c1NC(=O)CN(CC(=O)O)CC(=O)O` here?
**A.** -15.5% (inactive)

**Q.** With `CCOC(N)=O` as the compound, how does the max response read?
**A.** -7.14% (inactive)

**Q.** With `Cc1[nH]c(C)c(Cl)c(=O)c1Cl` as the compound, how does the max response read?
**A.** -14.2% (inactive)

**Q.** `CC(=O)OCC(COC(C)=O)OC(C)=O` was tested. Which max response did it give?
**A.** 8.48% (inactive)

**Q.** For `CC1(C)S[C@@H]2[C@H](NC(=O)C(C(=O)O)c3ccccc3)C(=O)N2[C@H]1C(=O)O` (stereo not given in full), which max response is on record?
**A.** 3.76% (inactive)

**Q.** Which max response does the source give for `O=C(O)[C@@H]1[C@H]2C[C@H]3c4[nH]c5ccccc5c4CCN3C[C@@H]2CC[C@@H]1O` here?
**A.** 7.03% (inactive)

**Q.** With `Cc1cc(C)c(NC(=O)CN(CC(=O)O)CC(=O)O)c(C)c1Br` as the compound, how does the max response read?
**A.** 14.1% (inactive)

**Q.** With `NC(N)=NCCN1CCCCCCC1` as the compound, how does the max response read?
**A.** 18.1% (inactive)

**Q.** `Cc1cc(C)nc(NS(=O)(=O)c2ccc(N)cc2)n1` was tested. Which max response did it give?
**A.** -0.934% (inactive)

**Q.** With `O=C(Cn1ccnc1[N+](=O)[O-])NCCO` as the compound, how does the max response read?
**A.** 0.623% (inactive)

**Q.** `CCCCOC(=O)c1ccc(N)cc1` was tested. Which max response did it give?
**A.** 0.229% (inactive)

**Q.** For `O=C(O)CCC(=O)O`, which max response is on record?
**A.** 7.68% (inactive)

**Q.** For `O=C(O)CCCc1ccccc1`, which max response is on record?
**A.** 18.7% (inactive)

**Q.** With `Cc1c(Cn2ccnc2)c2ccccc2n1CCC(=O)O` as the compound, how does the max response read?
**A.** -18.7% (inactive)

**Q.** `O=C(O)c1ccccc1C(=O)Nc1ccc(S(=O)(=O)Nc2nccs2)cc1` was tested. Which max response did it give?
**A.** 5.93% (inactive)

**Q.** `NC(=O)[C@@H]1CSSCCC(=O)N[C@@H](CCCCN=C(N)N)C(=O)NCC(=O)N[C@@H](CC(=O)O)C(=O)N[C@@H](Cc2c[nH]c3ccccc23)C(=O)N2CCC[C@H]2C(=O)N1` ([Mpa][hArg]GDWPC-NH2; disulfide 1-7) was tested. Which max response did it give?
**A.** 3.01% (inactive)

**Q.** With `CCCCCC(N)=O` as the compound, how does the max response read?
**A.** -2.56% (inactive)

**Q.** With `O=C1c2ccccc2S(=O)(=O)N1CCCCN1CCN(c2ncccn2)CC1` as the compound, how does the max response read?
**A.** -5.25% (inactive)

**Q.** Which max response does the source give for `OCCN1C[C@H](O)[C@@H](O)[C@H](O)[C@H]1CO` here?
**A.** 4.48% (inactive)

**Q.** `COc1ccccc1OC(=O)Oc1ccccc1OC` was tested. Which max response did it give?
**A.** -6.45% (inactive)

**Q.** For `Cc1cccc(C)c1NC(=O)CC12CCCN1CCC2`, which max response is on record?
**A.** -0.628% (inactive)

**Q.** For `C/C(=C(\CCO)SS/C(CCO)=C(\C)N(C=O)Cc1cnc(C)nc1N)N(C=O)Cc1cnc(C)nc1N`, which max response is on record?
**A.** -5.06% (inactive)

**Q.** Which max response does the source give for `CCCNC(C)(C)COC(=O)c1ccccc1` here?
**A.** 0.448% (inactive)

**Q.** `CC(=O)N[C@H]1[C@H]([C@H](O)[C@H](O)CO)OC(C(=O)O)=C[C@@H]1N=C(N)N` was tested. Which max response did it give?
**A.** 6.48% (inactive)

**Q.** Which max response does the source give for `CCOc1ccccc1O[C@H](c1ccccc1)[C@H]1CNCCO1` here?
**A.** 2.06% (inactive)

**Q.** How did the max response turn out when `CC(C)NC[C@@H](O)COc1ccc(CC(N)=O)cc1` was run?
**A.** 3.62% (inactive)

**Q.** How did the max response turn out when `O=C(NCN1CCOCC1)c1cnccn1` was run?
**A.** -13.5% (inactive)

**Q.** For `NC(=O)c1ccc([N+](=O)[O-])cc1Cl`, which max response is on record?
**A.** 1.89% (inactive)

**Q.** Which max response does the source give for `NC(=O)CC[C@@H](N)C(=O)O` here?
**A.** -2.46% (inactive)

**Q.** `O=c1[nH]c2cc(C(F)(F)F)c(N3CCOCC3)cc2n(CP(=O)(O)O)c1=O` was tested. Which max response did it give?
**A.** 8.61% (inactive)
